This is one part of the list. Unmarked numbers belong to inactive results. Calls of active or inactive are those of the source.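 How the source made its calls, unless noted: active means mean inhibition of the triplicate above the hit cutoff set for the earlier primary screen (cut at about 25% in these data); inactive means the rest.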

The target in assay [1] is Oxytocin receptor (Homo sapiens) (UniProt P30559). Nature of the assay: oxytocin receptor activation, retest of hits – fluorescence, CHO-OTR cells, triplicate, confirmation (AID 434963;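 active means mean activation above about 20% derived from the earlier single-dose screen, limit read from the data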;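 further: peak over minimum fluorescence ratio per well during a 100 second FLIPR read; 0% = DMSO alone and 100% = oxytocin high control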). Particulars: Fluo-8 calcium fluorescence, agonist, at 3 µM, stronger effect = higher value.
For assay [2], the target named is Vasopressin V1a receptor (Homo sapiens) (UniProt P37288). Nature of the assay: activators of vasopressin V1R in CHO cells – cell-based, triplicate, fluorescence, counter-screen for OXTR agonist project (AID 434991;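 active means mean activation over triplicate exceeds the hit threshold set in the earlier primary screen, cut at about 20% in these data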;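 further: peak over basal fluorescence ratio within a 100 second read; 0% = DMSO alone and 100% = 3 nM vasopressin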). The note with it: Fluo-8 calcium fluorescence, at 3 µM, stronger effect = higher value.
The target of assay [3] is Insulin-degrading enzyme (Homo sapiens) (UniProt P14735). Nature of the assay: cellular IDE Abeta-cleavage inhibition – fluorescence polarization, HEK cells, FAbetaB substrate, confirmation (AID 435028;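 active means mean inhibition across triplicate wells above the cutoff set by the earlier primary insulin-degrading enzyme screen, cut at about 16% in these data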;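 further: 0% = DMSO wells and 100% = 60 µM reference IDE inhibitor Ii1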). The note with it: at 5.59 µM, stronger effect = higher value.
The nature of assay [4]: HEK cell viability loss – luminescence, cytotoxicity control for IDE inhibitor project (AID 449730; in the data active means inhibition above about 22%;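 further: 0% = vehicle wells and 100% = reference cytotoxic drug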). Particulars: HEK293 cytotoxicity, ATP luminescence; at 5.59 µM; stronger effect = higher value.
Assay [5] deals with Platelet-activating factor acetylhydrolase (Homo sapiens) (UniProt Q13093). In words: inhibition of plasma PAF acetylhydrolase – biochemical, fluorescence polarization, human, confirmation (AID 463230).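 Further: 0% = enzyme with DMSO and 100% = wells lacking pPAFAH enzyme.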 Particulars: recombinant pPAFAH, FP-Rh probe fluorescence polarization; at 3.39 µM; stronger effect = higher value. (In general: Fluorescence polarisation rises when a labelled molecule tumbles more slowly, as on binding a larger partner.)

Assay [6] concerns the target Toll-like receptor 9 (Homo sapiens) (UniProt Q9NR96). Nature of the assay: disruptors of TLR9 binding to MyD88 – cell-based, CHO, BLA complementation, fluorescence, triplicate, confirmation (AID 540250;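 active means mean inhibition across three repeats above about 21% taken from the earlier screen, limit read from the data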;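 further: blue over green emission ratio reports constitutive TLR9 MyD88 association via BLA complementation; 0% = DMSO vehicle wells and 100% = clavulanate BLA inhibitor wells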). Particulars: CCF4 FRET ratio, at 4.98 µM, stronger effect = higher value.
A short description of assay [7]: BLA reporter readout interference – cell-based, fluorescence, artefact control for TLR9-MyD88 binding inhibitor project (AID 540251;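 active means mean inhibition above a 50% cutoff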;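 further: counterscreen of TLR9-MyD88 hits on CMV-driven BLA in CHO-K1 cells; 0% = DMSO alone and 100% = clavulanate blocking BLA; higher means less blue over green ratio so more BLA blockade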). Particulars: CHO-BLA cells, CCF4 FRET ratio, at 4.98 µM, stronger effect = higher value.
Assay [8] can be described thus: CHO cell viability loss – luminescence, single concentration, cytotoxicity control for TLR9-MyD88 binding inhibitor project (AID 588336; in the data active means inhibition above about 11%). Particulars: TLR9-MyD88 CHO cells cytotoxicity, at 4.98 µM, stronger effect = higher value.
Assay [9] deals with Receptor-interacting serine/threonine-protein kinase 2 (Homo sapiens) (UniProt O43353). In words: inhibitors of RIPK2 association with NOD2 – fluorescence, CHO cells, BLA complementation, triplicate, confirmation (AID 624370;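 active means mean inhibition across replicates above a set limit taken from the earlier primary screen, cut at about 21% in these data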;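 further: 0% = DMSO-only wells and the high end = clavulanate BLA-blocked wells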). Particulars: CCF4 FRET, at 4.98 µM, stronger effect = higher value.
Assay [10] in a line: BLA reporter readout interference – cell-based, CHO-K1 CMV-bla, CCF4 FRET, fluorescence, artefact control for NOD2-RIPK2 interaction inhibitor project, confirmation (AID 624371;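 active means mean inhibition above the low-control mean inhibition plus three low-control SD, cut at about 11% in these data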;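 further: 0% = DMSO only wells and 100% = clavulanate high control wells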). The note with it: CCF4 FRET ratio, counterscreen, at 4.98 µM, stronger effect = higher value. (In general: A counterscreen serves to expose hits that act by an unwanted route or on another target.)
Assay [11] relates to DAF-12 nuclear receptor (Heterodera glycines), GAL4-LBD fusion. Nature of the assay: hgDAF-12 GAL4 fusion reporter activation, retest – cell-based, luminescence, HEK293, GAL4-LBD fusion, confirmation (AID 743050;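 active means mean activation over triplicate wells above the hit cutoff derived from the earlier primary screen, cut at about 11% in these data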;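 further: 0% = DMSO low control and 100% = 2 mM sodium butyrate high control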). The note with it: HEK293 GAL4-hgDAF12 luciferase reporter, agonist mode; at 6.8 µM; stronger effect = higher value; percent of butyrate response. A general note: In a reporter assay the amount or activity of a reporter protein is the signal.

Assay [12] addresses Oxysterols receptor LXR-beta (Homo sapiens) (UniProt P55055). In words: nonspecific reporter activation via LXR – cell-based, luminescence, HEK293, H. glycines campaign, counter-screen for hgDAF-12 agonist project, confirmation (AID 743051;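 active means mean activation of the triplicate above a set limit carried over from the primary screen, none filed active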). Particulars: HEK293 Gal4-LXR luciferase reporter, 24 h; at 6.8 µM; stronger effect = higher value.
Assay [13] shares this target. Nature of the assay: nonspecific reporter activation via LXR – cell-based, luminescence, HEK293, H. contortus campaign, counter-screen for hcDAF-12 agonist project, confirmation (AID 743027;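 active means mean percent activation of the reporter above a cutoff set as the average over tested compounds plus their standard deviation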). The note with it: HEK293 Gal4-LXR tk-luc reporter, 24 h, at 6.8 µM, stronger effect = higher value, normalized: DMSO 0%, positive control 100%.
For assay [14], the system named is Nuclear hormone receptor DAF-12 (Haemonchus contortus). In words: hcDAF-12 luciferase reporter activation, retest – cell-based, luminescence, HEK293, lit1-tk-luc, triplicate, confirmation (AID 743032;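 active means mean activation across triplicate tests above the threshold derived from the earlier primary screen, cut at about 5.5% in these data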;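 further: 0% = DMSO only wells and 100% = 3 µM Δ7-dafachronic acid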). Particulars: HEK293 hcDAF-12 lit1-tk-luc reporter, at 6.8 µM, stronger effect = higher value, % of Δ7-dafachronic acid response.
Assay [15] addresses Protein-arginine deiminase type-4 (Homo sapiens) (UniProt Q9UM07). In words: protein arginine deiminase 4 blockade, retest – biochemical, fluorescence polarization, confirmation (AID 488796;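 active means mean inhibition across replicates above the hit cutoff set by the earlier primary screen, cut at about 15% in these data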;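 further: inhibitors block active-site labeling by the probe so polarization falls; 0% = PAD4 with probe and DMSO and 100% = probe without PAD4 enzyme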). The note with it: recombinant PAD4, RCA probe fluorescence polarization; at 6.36 µM; stronger effect = higher value.
The target of assay [16] is Serine protease HTRA1 (Homo sapiens) (UniProt Q92743). In words: confirming inhibition of human HTRA1 – biochemical, fluorescence polarization, confirmation (AID 540248;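 active means mean inhibition over three repeats above a set limit taken from the earlier primary screen, cut at about 37% in these data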;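 further: 0% = HTRA1 with DMSO and 100% = wells lacking HTRA1; inhibitors block probe binding so polarization drops and inhibition rises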). The note with it: recombinant HTRA1, FP-rhodamine activity-based probe, at 5.96 µM, stronger effect = higher value.
Assay [17] deals with (Lyso)-N-acylphosphatidylethanolamine lipase (Mus musculus) (UniProt Q8VD66). In words: mouse ABHD4 hydrolase blockers, triplicate – biochemical, fluorescence polarization, confirmation (AID 720658;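 active means mean inhibition across replicates above the hit cutoff set in the primary screen, cut at about 30% in these data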;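 further: 0% = wild-type ABHD4 with DMSO and 100% = catalytically dead S159A mutant with DMSO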). The note with it: purified mABHD4, FP-Rh probe fluorescence polarization; at 8.92 µM; stronger effect = higher value.
Assay [18] concerns the target Platelet-activating factor acetylhydrolase IB subunit alpha1 (Homo sapiens) (UniProt Q15102). Nature of the assay: inhibition of PAF acetylhydrolase 1B subunit 3 – biochemical, fluorescence polarization, human, confirmation (AID 493032;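 active means average inhibition over triplicate runs above the hit cutoff set in the earlier primary screen, cut at about 25% in these data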;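 further: 0% = enzyme with DMSO and 100% = wells lacking PAFAH1B3 protein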). The note with it: recombinant PAFAH1B3, FP-Rh activity-based probe, at 3.39 µM, stronger effect = higher value.

Chain of Platelet-activating factor acetylhydrolase (Homo sapiens) (Q13093 whole entry, looked up): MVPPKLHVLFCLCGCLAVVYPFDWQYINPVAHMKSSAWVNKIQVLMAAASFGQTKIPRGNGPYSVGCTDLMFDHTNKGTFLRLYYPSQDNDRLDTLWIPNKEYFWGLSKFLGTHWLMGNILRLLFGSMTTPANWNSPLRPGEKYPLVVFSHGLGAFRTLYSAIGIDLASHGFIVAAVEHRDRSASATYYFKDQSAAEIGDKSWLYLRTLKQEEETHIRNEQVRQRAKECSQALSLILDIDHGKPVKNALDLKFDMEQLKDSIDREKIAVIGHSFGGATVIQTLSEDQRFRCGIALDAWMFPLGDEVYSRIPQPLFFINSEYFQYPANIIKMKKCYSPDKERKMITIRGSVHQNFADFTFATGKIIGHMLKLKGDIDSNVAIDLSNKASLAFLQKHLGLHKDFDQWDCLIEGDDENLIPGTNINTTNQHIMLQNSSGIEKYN
Chain of Insulin-degrading enzyme (Homo sapiens) (P14735 whole entry, looked up): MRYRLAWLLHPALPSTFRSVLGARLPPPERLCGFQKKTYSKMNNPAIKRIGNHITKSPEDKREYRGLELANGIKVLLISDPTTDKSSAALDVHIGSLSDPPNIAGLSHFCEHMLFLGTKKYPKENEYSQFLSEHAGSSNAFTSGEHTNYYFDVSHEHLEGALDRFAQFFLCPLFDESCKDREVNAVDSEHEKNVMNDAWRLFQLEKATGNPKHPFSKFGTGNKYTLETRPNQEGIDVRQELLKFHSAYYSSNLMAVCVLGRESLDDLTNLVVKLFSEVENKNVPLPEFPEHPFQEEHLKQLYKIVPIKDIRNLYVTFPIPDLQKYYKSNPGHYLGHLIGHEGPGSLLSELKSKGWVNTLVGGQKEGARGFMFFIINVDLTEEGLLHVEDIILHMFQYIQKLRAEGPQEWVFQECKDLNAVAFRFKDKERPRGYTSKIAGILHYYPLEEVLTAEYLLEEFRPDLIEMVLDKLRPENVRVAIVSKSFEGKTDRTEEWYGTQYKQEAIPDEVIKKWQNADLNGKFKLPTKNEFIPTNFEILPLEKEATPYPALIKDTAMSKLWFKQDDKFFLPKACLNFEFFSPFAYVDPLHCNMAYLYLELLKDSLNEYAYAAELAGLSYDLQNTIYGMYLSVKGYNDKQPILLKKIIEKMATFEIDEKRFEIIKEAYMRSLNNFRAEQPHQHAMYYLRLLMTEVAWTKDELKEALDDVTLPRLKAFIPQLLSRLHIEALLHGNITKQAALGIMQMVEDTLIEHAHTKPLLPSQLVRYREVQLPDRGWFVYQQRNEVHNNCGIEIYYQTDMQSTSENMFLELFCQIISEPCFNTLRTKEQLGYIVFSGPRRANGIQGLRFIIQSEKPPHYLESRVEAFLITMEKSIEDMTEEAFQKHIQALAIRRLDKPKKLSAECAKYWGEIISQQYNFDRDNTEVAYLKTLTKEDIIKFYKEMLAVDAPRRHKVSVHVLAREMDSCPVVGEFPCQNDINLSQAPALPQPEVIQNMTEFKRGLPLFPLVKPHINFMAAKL
Chain of Protein-arginine deiminase type-4 (Homo sapiens) (Q9UM07 whole entry, looked up): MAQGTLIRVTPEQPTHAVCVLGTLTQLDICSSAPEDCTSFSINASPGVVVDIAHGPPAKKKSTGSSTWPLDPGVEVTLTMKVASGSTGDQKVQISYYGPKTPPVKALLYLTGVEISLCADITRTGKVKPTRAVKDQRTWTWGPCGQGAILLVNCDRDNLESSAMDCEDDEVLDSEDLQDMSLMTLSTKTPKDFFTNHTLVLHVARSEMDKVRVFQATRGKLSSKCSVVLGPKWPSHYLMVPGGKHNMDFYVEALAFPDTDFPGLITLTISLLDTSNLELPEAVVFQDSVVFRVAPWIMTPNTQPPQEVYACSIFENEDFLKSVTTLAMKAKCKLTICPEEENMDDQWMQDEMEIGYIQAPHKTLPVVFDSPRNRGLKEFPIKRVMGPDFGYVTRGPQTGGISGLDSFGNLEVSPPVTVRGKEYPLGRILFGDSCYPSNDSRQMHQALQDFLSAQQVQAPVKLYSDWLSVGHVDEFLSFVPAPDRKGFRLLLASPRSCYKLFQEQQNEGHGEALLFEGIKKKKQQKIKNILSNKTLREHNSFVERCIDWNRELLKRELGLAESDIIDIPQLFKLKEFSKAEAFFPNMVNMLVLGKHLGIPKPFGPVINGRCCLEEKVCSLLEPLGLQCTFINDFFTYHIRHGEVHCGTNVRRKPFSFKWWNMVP
Chain of Oxysterols receptor LXR-beta (Homo sapiens) (P55055 whole entry, looked up, the tested form may be a part): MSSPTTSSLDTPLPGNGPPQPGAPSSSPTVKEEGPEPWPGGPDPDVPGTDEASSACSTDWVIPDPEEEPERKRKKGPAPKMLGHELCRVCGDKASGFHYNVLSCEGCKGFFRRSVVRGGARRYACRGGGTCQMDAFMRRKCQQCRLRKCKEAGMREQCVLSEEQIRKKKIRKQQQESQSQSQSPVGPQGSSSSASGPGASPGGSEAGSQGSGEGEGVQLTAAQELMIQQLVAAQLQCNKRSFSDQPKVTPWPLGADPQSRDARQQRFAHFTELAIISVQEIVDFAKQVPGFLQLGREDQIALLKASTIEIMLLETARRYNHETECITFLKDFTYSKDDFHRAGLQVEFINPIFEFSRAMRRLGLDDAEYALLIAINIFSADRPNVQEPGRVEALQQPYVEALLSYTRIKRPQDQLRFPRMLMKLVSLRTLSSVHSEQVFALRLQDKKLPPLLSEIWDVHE
Chain of Toll-like receptor 9 (Homo sapiens) (Q9NR96 whole entry, looked up): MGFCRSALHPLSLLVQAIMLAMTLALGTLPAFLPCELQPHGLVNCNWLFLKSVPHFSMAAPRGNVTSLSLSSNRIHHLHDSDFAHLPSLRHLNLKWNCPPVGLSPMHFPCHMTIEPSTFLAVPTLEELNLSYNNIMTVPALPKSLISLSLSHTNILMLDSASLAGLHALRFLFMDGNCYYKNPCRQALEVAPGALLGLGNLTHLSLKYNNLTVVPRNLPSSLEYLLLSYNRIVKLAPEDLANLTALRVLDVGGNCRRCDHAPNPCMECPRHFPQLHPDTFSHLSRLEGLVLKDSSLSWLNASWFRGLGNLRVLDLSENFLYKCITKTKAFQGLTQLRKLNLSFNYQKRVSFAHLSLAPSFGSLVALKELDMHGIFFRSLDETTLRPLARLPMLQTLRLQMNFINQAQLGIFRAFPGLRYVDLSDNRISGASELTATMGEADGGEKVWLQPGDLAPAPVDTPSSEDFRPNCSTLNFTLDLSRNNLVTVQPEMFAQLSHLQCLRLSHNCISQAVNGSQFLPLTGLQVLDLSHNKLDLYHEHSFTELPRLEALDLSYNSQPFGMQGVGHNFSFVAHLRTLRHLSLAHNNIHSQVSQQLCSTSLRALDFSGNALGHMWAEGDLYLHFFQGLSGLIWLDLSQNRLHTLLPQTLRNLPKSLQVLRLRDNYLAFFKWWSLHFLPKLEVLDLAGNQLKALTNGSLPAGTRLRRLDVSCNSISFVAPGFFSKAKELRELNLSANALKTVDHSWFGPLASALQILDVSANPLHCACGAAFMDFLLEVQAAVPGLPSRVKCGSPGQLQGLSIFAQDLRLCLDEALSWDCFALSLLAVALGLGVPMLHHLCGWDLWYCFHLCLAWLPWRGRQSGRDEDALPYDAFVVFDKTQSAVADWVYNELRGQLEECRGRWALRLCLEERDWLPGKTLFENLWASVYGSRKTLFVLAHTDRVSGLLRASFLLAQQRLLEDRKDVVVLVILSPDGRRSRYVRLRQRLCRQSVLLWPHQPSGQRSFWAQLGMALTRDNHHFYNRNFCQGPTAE
Chain of Receptor-interacting serine/threonine-protein kinase 2 (Homo sapiens) (O43353 whole entry, looked up): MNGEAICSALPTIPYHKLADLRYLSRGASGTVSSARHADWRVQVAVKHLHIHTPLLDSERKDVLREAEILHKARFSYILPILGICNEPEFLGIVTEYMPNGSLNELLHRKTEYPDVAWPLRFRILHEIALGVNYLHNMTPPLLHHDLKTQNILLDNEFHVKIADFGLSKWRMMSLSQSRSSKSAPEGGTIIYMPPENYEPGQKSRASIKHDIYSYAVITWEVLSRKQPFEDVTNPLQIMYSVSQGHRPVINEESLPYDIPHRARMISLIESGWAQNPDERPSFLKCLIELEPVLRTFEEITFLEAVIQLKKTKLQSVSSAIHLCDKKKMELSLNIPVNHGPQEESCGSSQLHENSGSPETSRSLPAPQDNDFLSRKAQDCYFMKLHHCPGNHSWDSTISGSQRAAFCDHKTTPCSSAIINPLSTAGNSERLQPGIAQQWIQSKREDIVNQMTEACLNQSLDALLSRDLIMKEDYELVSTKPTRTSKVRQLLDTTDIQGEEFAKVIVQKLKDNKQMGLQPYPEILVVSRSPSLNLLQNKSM
Chain of (Lyso)-N-acylphosphatidylethanolamine lipase (Mus musculus) (Q8VD66 whole entry, looked up): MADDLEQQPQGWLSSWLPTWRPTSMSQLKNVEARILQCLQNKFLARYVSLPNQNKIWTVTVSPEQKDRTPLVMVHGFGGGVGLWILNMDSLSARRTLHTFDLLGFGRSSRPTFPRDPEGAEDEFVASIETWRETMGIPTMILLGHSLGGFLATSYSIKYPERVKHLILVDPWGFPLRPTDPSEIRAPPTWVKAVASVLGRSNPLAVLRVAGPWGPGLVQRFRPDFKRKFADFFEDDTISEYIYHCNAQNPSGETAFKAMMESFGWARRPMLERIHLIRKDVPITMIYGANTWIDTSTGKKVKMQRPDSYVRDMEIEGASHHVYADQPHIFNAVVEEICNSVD
Chain of Vasopressin V1a receptor (Homo sapiens) (P37288 whole entry, looked up): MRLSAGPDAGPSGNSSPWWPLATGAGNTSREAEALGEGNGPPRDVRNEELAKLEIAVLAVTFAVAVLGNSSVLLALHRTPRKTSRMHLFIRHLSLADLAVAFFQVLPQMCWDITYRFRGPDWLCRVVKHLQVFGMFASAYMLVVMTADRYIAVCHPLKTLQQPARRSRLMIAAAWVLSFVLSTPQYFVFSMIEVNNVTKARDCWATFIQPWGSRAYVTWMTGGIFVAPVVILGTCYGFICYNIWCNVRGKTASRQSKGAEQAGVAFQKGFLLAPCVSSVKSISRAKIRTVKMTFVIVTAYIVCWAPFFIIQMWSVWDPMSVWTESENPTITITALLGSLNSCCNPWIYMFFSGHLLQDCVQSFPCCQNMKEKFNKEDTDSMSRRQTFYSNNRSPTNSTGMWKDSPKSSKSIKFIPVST

In the case of `COc1cc(/C=C2/SC(=S)N(Cc3ccccc3)C2=O)cc(OC)c1O`, the activation in assay [1] is 29.3% (active); in assay [2], 38.2% (active). Further, the inhibition – broadly, the relative decrease from the control value, in per cent – was 142% (active) in [3] and 19.6% in [4].
For `Cc1ccc2c(c1)c1ncnc(N3CCc4ccccc4C3)c1n2C`, the values for the inhibition in assay [3] and in assay [4] were 14% and 7.19%, respectively.
The like results for `Cc1cc(Cl)ccc1OCCCC(=O)NCc1ccncc1` were, in that order, 7.81% and 14.7%.
For the molecule `CCCc1nc(SCC(=O)Nc2ccc(S(=O)(=O)N(C)C)cc2)c2ccccc2n1`, the inhibition was 6.74% in assay [3] and 21.9% in [4].
Regarding `Cc1c(-c2cccc(Cl)c2)nc2ccccc2c1C(=O)OCC(=O)N(C)C1CCS(=O)(=O)C1` (configuration not stated), the figures for the inhibition in assay [3] and in assay [4] were 16.9% (active) and 14.1%, respectively.
As for `CCN(CC)c1ccc2cc(C(N)=O)/c(=N\NC(=O)c3ccncc3)oc2c1`, the inhibition in [3] is 85.5% (active); in assay [4], 28.8% (active).
The like results for `CCC(=C/c1sc2ccc3ccccc3c2[n+]1C)/C=C1\Sc2ccc3ccccc3c2N1C` were, in that order, 13.4% and 110% (active).
Consider `OC(CNCC1CCCO1)Cn1c2ccc(Br)cc2c2cc(Br)ccc21` (configuration not stated), for which, in [5], the inhibition was 37.2% (active).
The same measure, in the same setting: with `CC(=O)N1CCN(C(=O)c2cc(-c3ccc(C)o3)nc3ccccc23)CC1` the figure was 5.07%; with `Oc1c(Br)cc(/C=N/NC(=S)NCC2CCCO2)cc1Br` (configuration not stated), 36.3% (active); with `COc1cccc(/C=N/NC(=O)c2[nH]nc3c2CCc2ccccc2-3)c1O`, 38.9% (active).
The same measure, in the same setting: with `CCc1ccc(CN(C)C(=O)CCc2nnc(-c3ccc(-c4ccccc4)cc3)o2)nc1` the figure was 11.8%.
As to `Nc1c(C(=O)c2cccs2)sc2nsc(SCCN3CCCCC3)c12`, the inhibition in assay [3] was 54.9% (active); in assay [4], 18.4%; in assay [6], 31.7% (active); in [7], 27.5%; in assay [8] it was 10.9% (active); in assay [9] it was 19.8%. The inhibition in assay [10] is 36.9% (active).
Regarding `COc1ccc(N=C(C)c2sc3ccccc3c2O)cc1`, the inhibition is 56.1% (active) in assay [3] and 15.2% in [4]. The activation in assay [11] is 18.6% (active); in assay [12] it was 0.76%.
For the molecule `CCOc1ccc(NS(=O)(=O)c2ccc(C(=O)NCC(c3ccccc3OC)N3CCCC3)cc2)cc1` (configuration not stated), the inhibition in [5] is 45.4% (active).
On the same count and under the same terms, the value for `Cc1ccc(S(=O)(=O)NCc2csc(C)n2)c(C)c1` was 2.33%.
Take `N#CC1=C(N)Oc2c(sc3ccccc23)C1c1ccco1` (configuration not stated): the results for the inhibition in [3] and in [4] were 55.6% (active) and 39.4% (active), respectively. The activation is -0.13% in [13] and 1.83% in [14].
On to `Cc1cc(C(=O)CSc2nc(N)cc(=O)[nH]2)c(C)n1-c1cccc(F)c1`, for which, in assay [5], the inhibition is 51.8% (active).
With `COc1cccc(CNC(=O)CCC2CCCN(C(=O)c3ccc(F)c(Cl)c3)C2)c1` (configuration not stated), the inhibition in [5] is 17.2%.
With `CN(C)S(=O)(=O)c1cccc(-c2nn(-c3ccccc3)cc2/C=C2\SC(=S)N(CC(=O)O)C2=O)c1`, the inhibition in assay [5] is 40.4% (active); in [15], 2.15%.
On to `CCCCC(=O)Nc1ccc2c(c1)C(=O)NC2=O`, for which the inhibition in [5] was 4.81%.
For the molecule `CC1CCCCC1NC(=O)COC(=O)Cc1ccc(Cl)cc1` (configuration not stated), the inhibition in assay [5] was 22.3%.
Take `O=C(N/N=C/c1cccnc1)c1cc2ccccc2cc1O`: the inhibition in assay [5] was 5.94%; in assay [16], 13.8%.
As for `COCC(C)NC(=O)c1ccc(-n2nc(C(F)(F)F)cc2-c2cccs2)cc1` (configuration not stated), the inhibition in assay [5] is 23.6%.
For the molecule `Oc1ccc(N=Nc2nccs2)c(O)c1`, the inhibition in [5] was 5.09%.
With `Cc1cc(C(=O)CSc2nc(N)cc(=O)[nH]2)c(C)n1CCc1ccc(Cl)cc1`, the inhibition is 74.3% (active) in assay [5] and 13.4% in assay [15].
On to `Cc1ccc(/C=N/NC(=O)c2cc3ccccc3cc2O)o1`, for which the inhibition was 9.89% in [5] and 38.8% (active) in assay [16].
In the case of `N#C/C(=C\c1ccc(O)c(O)c1)C(=O)NCc1ccccc1`, the inhibition in assay [3] was 43.1% (active); in [4], 6.24%; in assay [16], 84.8% (active); in assay [17] it was 30.8% (active).
`Cc1ccc(-c2noc(CSc3nnc(-c4ccncc4)n3-c3ccc(F)cc3)n2)cc1`: the inhibition in assay [5] is 1.52%.
Same read-out and setting: with `COC(=O)c1cc(S(=O)(=O)Nc2ccc(C)c(F)c2)c[nH]1` the figure was 24.1%.
In the case of `O=C(/C=C/c1ccc(OCc2c(F)cccc2Cl)cc1)N1CCOCC1`, the inhibition is 12.4% in assay [3] and 67.9% (active) in assay [4].
With `O=C(CCC1CCCCC1)Nc1cc(C(F)(F)F)ccc1N1CCOCC1`, in assay [5], the inhibition was 6.87%.
As to `COc1ccc(/C=C/C(=O)c2cc(Br)ccc(=O)c2O)cc1`, the inhibition in assay [5] was 20.5%.
For `CC(C)C1N=C2c3ccccc3N=C(SCC(=O)c3ccc(O)c(O)c3)N2C1=O` (configuration not stated), the inhibition is 54.5% (active) in assay [5] and 57% (active) in assay [16].
For `COC(=O)c1ccc(C(NC(=O)OCc2ccccc2)/C(C)=C/[C@@H](C)C(=O)NCc2ccc(OC)c(OC)c2)cc1` (some centres not stated), the inhibition in assay [5] is 36% (active).
`Cc1ccc(-n2c(C)cc(/C=C(\C#N)C(=O)NCC3CCCO3)c2C)cc1` (configuration not stated): the inhibition in [5] was 63.7% (active).
As to `CCN1CCCC1CNc1ncnc2c1[nH]c1ccc(F)cc12` (configuration not stated), the figures for the inhibition in [3] and in [4] were 3.64% and 8.81%, respectively.
On to `CC1(OC(=O)C2CCCC2)C(=O)C=C2C=C(c3ccc(C#N)cc3)OC=C2C1=O` (configuration not stated), for which the inhibition in assay [5] is 53.2% (active).
Regarding `O=C(/C=C(O)/C=C/c1ccc(O)cc1)/C=C/c1ccc(O)cc1`, the inhibition is 50% (active) in [3]; 7.11% in [4]; 31.6% (active) in [18]; 39.7% (active) in assay [6]; 42.9% in [7]; 6.33% in [8]. Moreover, the inhibition in assay [9] was 64.2% (active); in assay [10], 65.5% (active).

(Values after PubChem BioAssay.)
